Data published in PubChem BioAssay (Tox21).
Records with an inconclusive call do not appear. Where a call stands in place of a potency, no number is given. Calls of active or inactive are those of the source. Unless noted, calls follow the shape of the dose curve; as a rule, active = well fitted curve in the direction sought with a large enough effect in the repeat runs; inconclusive = weak or mixed curves; inactive = no such curve, though single readings can be large; an effect the other way counts as inactive or inconclusive.

What was measured:
[1] = biological target: Progesterone receptor (Homo sapiens) (UniProt P06401); assay: qHTS assay to identify small molecule agonists of the progesterone receptor (PR) signaling pathway (AID 1346784; calls by dose curve; also: nearly all actives have a fitted effect of over 30% in size)
Method in brief: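 Cells (PR-UAS-bla HEK 293T, GripTite) were plated in assay medium containing 2% charcoal-stripped FBS and incubated 6 hr. Test compounds in DMSO were added for 16 hr at 37C. FRET substrate was then loaded for 2 hr at room temperature before fluorescence reading.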

[2] = qHTS assay to identify small molecule antagonists of the progesterone receptor (PR) signaling pathway - cell viability counter screen (AID 1346798); also: series mostly up to about 92 µM; nearly all actives have a fitted effect of over 50% in size
Method in brief: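 Counter screen for cytotoxicity: viability of PR-UAS-bla HEK293T cells was measured with CellTiter-Glo luminescence following 16 hr compound exposure in the presence of R5020.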

[3] = qHTS assay to identify small molecule antagonists of the TGF-beta/Smad signaling pathway - cell viability counter screen (AID 1346824); also: nearly all actives have a fitted effect of over 50% in size
Method in brief: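 SBE-bla HEK 293T cells, incubated overnight, then compound plus 0.25 ng/mL TGF-beta1 (stock added) for 5 hr at 37 C. Viability was read in the same wells by CellTiter-Glo luminescence after 30 min at room temperature.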

[4] = qHTS assay to identify small molecule agonists of the TGF-beta/Smad signaling pathway - cell viability counter screen (AID 1346829); also: top concentration of the series differs between compounds; nearly all actives have a fitted effect of over 45% in size
Method in brief: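 Tox21 qHTS format: SBE-bla HEK 293T cells treated with DMSO-dissolved compounds for 5 hr; CellTiter-Glo luminescence after 30 min at room temperature.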

[5] = qHTS assay to identify small molecule agonists of the TGF-beta/Smad signaling pathway (AID 1346859; active = well fitted activation curve with a large enough effect in the signal ratio in the repeat runs, not every such curve was filed as active; the % refers to the signal ratio; also: series mostly up to about 77 µM)
Method in brief: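 Reporter line: HEK 293T with stably integrated SBE-controlled beta-lactamase. Compound exposure lasts 5 hr at 37 C and 5% CO2; substrate loading follows for 2 hr at room temperature, with emission read at 460 and 530 nm.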

[6] = biological target: Thyrotropin-releasing hormone receptor (Homo sapiens) (UniProt P34981); assay: qHTS assay to identify small molecule antagonists of the thyrotropin-releasing hormone receptor (TRHR) signaling pathway (AID 1346877; active = well fitted inhibition curve with a large enough effect in the repeat runs, not every such curve was filed as active; also: series mostly up to about 51 µM)
Method in brief: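 Antagonism is measured as suppression of the calcium response to 1 nM TRH in TRHR-HEK293 cells that have been dye-loaded for 2 h at 37 °C after overnight plating. Each compound is tested at 15 concentrations in triplicate.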

[7] = biological target: Thyrotropin-releasing hormone receptor (Homo sapiens) (UniProt P34981); assay: qHTS assay to identify small molecule agonists of the thyrotropin-releasing hormone receptor (TRHR) signaling pathway (AID 1346891; calls by dose curve;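 also: HEK293 cells expressing TRHR with calcium dye readout; series mostly up to about 58 µM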)
Method in brief: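 Cells: TRHR-Hek293, seeded and incubated 18 h. Dye loading: 2 h at 37 °C. Compound added from DMSO stock by pin tool. Read-out: kinetic calcium fluorescence over 3 min.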

[8] = Human pregnane X receptor (PXR) small molecule agonists, qHTS cell viability counter screen (AID 1346977); also: nearly all actives have a fitted effect of over 50% in size; also: potency is read from the fitted curve at half-maximal effect
Method in brief: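 Cytotoxicity counter screen run in the same wells as the PXR luciferase assay, using PXR-Luc HepG2 cells in charcoal-stripped serum medium. Viability: CellTiter-Fluor fluorescence after 24hr compound treatment.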

[9] = Caspase-3/7 induction in HepG2 cells by small molecules, qHTS assay (AID 1346978); also: nearly all actives have a fitted effect of over 15% in size
Method in brief: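 Wild-type HepG2 cells, 2,000/well, settled 5 hr at 37 C and 5% CO2, then compound-treated for 17 hr; caspase-3/7 activity read by luminescent Caspase-Glo 3/7 after 30 min at room temperature.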

[10] = Caspase-3/7 induction in CHO-K1 cells by small molecules, qHTS assay (AID 1346980); also: nearly all actives have a fitted effect of over 15% in size
Method in brief: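 Wild-type CHO-K1 cells exposed to compounds for 17hr at 37 C, 5% CO2. Caspase-3/7 activity then measured by Caspase-Glo 3/7 luminescence after 30min at room temperature.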

[11] = biological target: Nuclear receptor subfamily 1 group I member 2 (Homo sapiens) (UniProt O75469); assay: Human pregnane X receptor (PXR) small molecule agonists, qHTS assay (AID 1346982); also: nearly all actives have a fitted effect of over 35% in size; also: potency is read from the fitted curve at half-maximal effect
Method in brief: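 Cells: HepG2 stably carrying PXR-Luc. Medium held 5% charcoal-stripped FBS. Compounds in DMSO added after 5 hr plating, incubated 24 hr, then luminescence quantified with ONE-Glo.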

[12] = biological target: Nuclear receptor subfamily 1 group I member 2 (Homo sapiens) (UniProt O75469); assay: CYP3A4 induction through human pregnane X receptor (PXR) by small molecules, qHTS assay (AID 1346984); also: nearly all actives have a fitted effect of over 40% in size
Method in brief: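 Quantitative HTS in DPX-2 cells, i.e. HepG2 transfected with PXR response element and CYP3A4-promoter luciferase. Compounds in DMSO incubated 24hr at 37C; then P450-Glo CYP3A4 substrate, 3uM final, 3hr; One-Glo luminescence.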

[13] = biological target: Nuclear receptor subfamily 1 group I member 2 (Homo sapiens) (UniProt O75469); assay: Human pregnane X receptor (PXR) activation by small molecules, qHTS assay (AID 1346985); also: nearly all actives have a fitted effect of over 40% in size
Method in brief: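 DPX-2 cells (HepG2 co-transfected with a PXR response element and a CYP3A4-promoter luciferase construct) were seeded at 2,000 per well, rested 5 hr at 37C, then exposed to DMSO-dissolved compounds for 24 hr. Activation was read as luciferase luminescence.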

[14] = biological target: Cytochrome P450 2D6 (Homo sapiens) (UniProt P10635); assay: Cytochrome P450 Family 2 Subfamily D Member 6 (CYP2D6) small molecule antagonists: luciferase reporter qHTS assay (AID 1671196); also: nearly all actives have a fitted effect of over 50% in size; also: potency is read from the fitted curve at half-maximal effect
Method in brief: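 Enzyme and proluciferin substrate were first combined with test chemical for 10 min at room temperature. Adding NADPH regeneration solution started a 1 h reaction, stopped with luciferin detection reagent and read by luminescence 20 min later.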

[15] = qHTS assay to identify small molecule agonists of the progesterone receptor (PR) signaling pathway - cell viability counter screen (AID 1346799; calls by dose curve; also: nearly all actives have a fitted effect of over 45% in size)
Method in brief: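 Cells (PR-UAS-bla HEK293T) are plated at 3,000/well in 2% charcoal-stripped FBS medium, rested 6 hr, dosed and incubated 16 hr at 37C. CellTiter-Glo is then added and luminescence measured after 30 min at room temperature.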

[16] = Caspase-3/7 induction in CHO-K1 cells by small molecules, qHTS cell viability counter screen (AID 1346979); also: nearly all actives have a fitted effect of over 35% in size
Method in brief: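 Cytotoxicity counter screen run in parallel with the caspase-3/7 assay: CHO-K1 cells, 16hr compound treatment at 37C, then CellTiter-Fluor for 1hr before fluorescence reading.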

[17] = Caspase-3/7 induction in HepG2 cells by small molecules, qHTS cell viability counter screen (AID 1346981); also: series mostly up to about 92 µM; nearly all actives have a fitted effect of over 30% in size
Method in brief: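 Cell viability is measured as a cytotoxicity counter screen alongside the Caspase-Glo 3/7 readout in identical wells. Wild-type HepG2 cells are treated with test compounds for 16 hr at 37 C before CellTiter-Fluor addition and a 1-hr incubation.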

[18] = biological target: Cytochrome P450 2C19 (Homo sapiens) (UniProt P33261); assay: Cytochrome P450 Family 2 Subfamily C Member 19 (CYP2C19) small molecule antagonists: luciferase reporter qHTS assay (AID 1671197); also: nearly all actives have a fitted effect of over 65% in size; also: potency is read from the fitted curve at half-maximal effect
Method in brief: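 Relative luminescence units recorded 20 min after the detection reagent stopped a 1 h, 37C CYP2C19 reaction on proluciferin substrate, which was started by NADPH regeneration following 10 min room-temperature compound preincubation; ketoconazole positive control.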

Sequence of Cytochrome P450 2C19 (Homo sapiens) (P33261 whole entry, looked up): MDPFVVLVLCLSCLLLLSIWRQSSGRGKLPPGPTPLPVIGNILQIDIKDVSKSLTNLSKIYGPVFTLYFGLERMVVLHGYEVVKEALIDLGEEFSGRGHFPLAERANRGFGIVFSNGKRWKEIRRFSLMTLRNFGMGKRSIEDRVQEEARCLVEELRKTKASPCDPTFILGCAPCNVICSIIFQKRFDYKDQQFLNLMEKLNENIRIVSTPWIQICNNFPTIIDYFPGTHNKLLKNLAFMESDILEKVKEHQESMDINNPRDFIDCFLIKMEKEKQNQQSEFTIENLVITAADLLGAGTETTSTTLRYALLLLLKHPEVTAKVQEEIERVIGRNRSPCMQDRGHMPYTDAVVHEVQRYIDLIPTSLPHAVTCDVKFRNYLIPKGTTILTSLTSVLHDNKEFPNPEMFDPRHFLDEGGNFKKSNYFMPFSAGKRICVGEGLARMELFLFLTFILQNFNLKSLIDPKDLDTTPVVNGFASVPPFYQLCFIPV
Sequence of Progesterone receptor (Homo sapiens) (P06401 whole entry, looked up): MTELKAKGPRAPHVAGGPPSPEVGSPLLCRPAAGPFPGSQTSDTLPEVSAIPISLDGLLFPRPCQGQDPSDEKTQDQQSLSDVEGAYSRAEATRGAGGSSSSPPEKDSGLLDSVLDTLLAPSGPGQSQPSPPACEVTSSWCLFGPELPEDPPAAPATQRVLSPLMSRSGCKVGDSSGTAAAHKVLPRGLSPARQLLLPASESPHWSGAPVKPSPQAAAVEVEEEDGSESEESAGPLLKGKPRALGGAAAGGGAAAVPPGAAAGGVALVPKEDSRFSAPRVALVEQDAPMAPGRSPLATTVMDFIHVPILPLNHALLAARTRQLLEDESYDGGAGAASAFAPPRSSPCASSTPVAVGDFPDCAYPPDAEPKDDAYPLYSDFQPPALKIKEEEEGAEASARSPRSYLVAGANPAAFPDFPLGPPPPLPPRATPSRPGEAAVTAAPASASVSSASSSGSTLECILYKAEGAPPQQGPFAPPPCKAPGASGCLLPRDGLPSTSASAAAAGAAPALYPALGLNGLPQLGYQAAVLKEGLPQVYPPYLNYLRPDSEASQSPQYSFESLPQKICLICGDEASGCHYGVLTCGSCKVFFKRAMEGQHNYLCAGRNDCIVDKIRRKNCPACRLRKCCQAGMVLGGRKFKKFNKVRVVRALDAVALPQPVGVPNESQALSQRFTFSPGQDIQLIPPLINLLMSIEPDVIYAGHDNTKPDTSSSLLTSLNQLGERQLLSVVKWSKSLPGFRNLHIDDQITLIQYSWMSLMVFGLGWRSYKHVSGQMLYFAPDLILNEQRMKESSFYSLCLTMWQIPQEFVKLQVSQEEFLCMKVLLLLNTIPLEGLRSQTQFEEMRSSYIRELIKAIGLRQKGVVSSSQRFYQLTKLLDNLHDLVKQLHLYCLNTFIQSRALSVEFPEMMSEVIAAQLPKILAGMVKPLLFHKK
Sequence of Thyrotropin-releasing hormone receptor (Homo sapiens) (P34981 whole entry, looked up): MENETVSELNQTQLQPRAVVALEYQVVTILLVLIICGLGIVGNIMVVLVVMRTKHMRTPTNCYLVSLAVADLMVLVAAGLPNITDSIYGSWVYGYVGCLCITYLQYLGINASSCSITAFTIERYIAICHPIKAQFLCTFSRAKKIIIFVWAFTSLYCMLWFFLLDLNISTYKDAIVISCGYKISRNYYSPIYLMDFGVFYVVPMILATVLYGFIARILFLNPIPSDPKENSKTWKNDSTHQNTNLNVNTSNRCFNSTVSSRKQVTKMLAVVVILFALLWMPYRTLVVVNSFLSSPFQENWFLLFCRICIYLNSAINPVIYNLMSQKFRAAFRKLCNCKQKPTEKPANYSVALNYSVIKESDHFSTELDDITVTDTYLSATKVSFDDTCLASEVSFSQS
Sequence of Cytochrome P450 2D6 (Homo sapiens) (P10635 whole entry, looked up): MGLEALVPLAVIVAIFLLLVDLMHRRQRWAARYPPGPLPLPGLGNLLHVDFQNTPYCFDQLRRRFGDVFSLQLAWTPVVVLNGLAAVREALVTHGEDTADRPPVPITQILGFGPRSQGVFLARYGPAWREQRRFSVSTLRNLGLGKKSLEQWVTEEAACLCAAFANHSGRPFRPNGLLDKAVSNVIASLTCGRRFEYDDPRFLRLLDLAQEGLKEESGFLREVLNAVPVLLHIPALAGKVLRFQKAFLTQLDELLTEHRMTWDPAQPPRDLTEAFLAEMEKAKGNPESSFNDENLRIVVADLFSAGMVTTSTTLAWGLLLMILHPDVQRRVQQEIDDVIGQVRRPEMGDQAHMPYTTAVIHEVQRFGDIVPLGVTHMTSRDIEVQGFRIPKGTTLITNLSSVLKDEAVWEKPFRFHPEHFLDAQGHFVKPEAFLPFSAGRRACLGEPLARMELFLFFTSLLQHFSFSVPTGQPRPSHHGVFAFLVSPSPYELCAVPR
Sequence of Nuclear receptor subfamily 1 group I member 2 (Homo sapiens) (O75469 whole entry, looked up): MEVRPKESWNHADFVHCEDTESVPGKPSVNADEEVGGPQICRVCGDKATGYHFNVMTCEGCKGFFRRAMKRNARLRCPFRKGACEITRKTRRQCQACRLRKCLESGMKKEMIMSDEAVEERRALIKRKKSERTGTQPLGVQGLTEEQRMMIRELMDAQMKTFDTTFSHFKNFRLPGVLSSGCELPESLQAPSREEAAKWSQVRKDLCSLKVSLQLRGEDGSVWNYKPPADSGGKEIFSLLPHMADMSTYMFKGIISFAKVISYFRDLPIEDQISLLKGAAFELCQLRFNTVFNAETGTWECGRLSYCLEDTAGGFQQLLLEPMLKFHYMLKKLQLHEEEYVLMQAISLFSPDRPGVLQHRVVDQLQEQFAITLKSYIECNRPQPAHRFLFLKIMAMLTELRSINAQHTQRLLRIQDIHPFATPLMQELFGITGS

Compound	Potency [1]	Potency [2]	Potency [3]	Potency [4]	Potency [5]	Potency [6]	outcome [7]	Potency [8]	Potency [9]	Potency [10]	Potency [11]	Potency [12]	Potency [13]	Potency [14]	Potency [15]	Potency [16]	Potency [17]	Potency [18]
CCCCCCCCCCC[C@@H](C[C@@H]1OC(=O)[C@H]1CCCCCC)OC(=O)[C@H](CC(C)C)NC=O	inactive	inactive	inactive	inactive	inactive	inactive	inactive	inactive	inactive	inactive	inactive	inactive	inactive	inactive				
O=C(Oc1ccccc1)Oc1ccccc1	inactive	inactive	inactive		inactive	inactive	inactive	inactive		inactive				inactive	inactive	inactive	inactive	79.3 µM (active)
c1ccc(C(O[C@@H]2CCCN(CCc3ccc4c(c3)OCO4)C2)c2ccccc2)cc1	inactive	inactive	inactive		inactive	inactive	inactive	61.1 µM (active)		inactive	inactive			2.52 µM (active)				35.6 µM (active)
O=c1oc2cc(O)ccc2c2oc3cc(O)ccc3c12	inactive	inactive	inactive	inactive		inactive	inactive	inactive		inactive	65.7 µM (active)				inactive	inactive	inactive	
CCn1c2ccccc2c2cc([N+](=O)[O-])ccc21	inactive		inactive	inactive		inactive	inactive	inactive	inactive	inactive	19.3 µM (active)			inactive	inactive	inactive	inactive	7.96 µM (active)
CCCNCCC	inactive	inactive		inactive	inactive	inactive	inactive	inactive		inactive	inactive				inactive	inactive	inactive	inactive
Clc1nnc(Cl)c2ccccc12	inactive	inactive	inactive	inactive	inactive	inactive		inactive	inactive	inactive					inactive		inactive	inactive
